Data published in PubChem BioAssay AID743126 (The Scripps Research Institute Molecular Screening Center, 2013).
The campaign covered roughly 370,000 compounds. About 2,100 (0.57%) were called active.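 Rule for the calls: active = inhibition above mean plus 3 SD of compounds lying within the high and low control bounds (cut at about 19% in these data); inactive = the rest.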 The sample as a whole holds a higher share of actives than the screen did.

These compounds were tested against Group 3 secretory phospholipase A2 (Homo sapiens) (UniProt Q9NZ20) (assay: human group III sPLA2 inhibitors, primary screen, biochemical, QFRET, BODIPY PC-A2 liposome substrate (AID 743126;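 note: 0% = median of test compound wells and 100% = no enzyme DMSO wells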)). Conditions: QFRET BODIPY PC-A2 liposome hydrolysis, fluorescence; at 12.2 µM; active compounds read high.
Chain of Group 3 secretory phospholipase A2 (Homo sapiens) (Q9NZ20 whole entry, looked up): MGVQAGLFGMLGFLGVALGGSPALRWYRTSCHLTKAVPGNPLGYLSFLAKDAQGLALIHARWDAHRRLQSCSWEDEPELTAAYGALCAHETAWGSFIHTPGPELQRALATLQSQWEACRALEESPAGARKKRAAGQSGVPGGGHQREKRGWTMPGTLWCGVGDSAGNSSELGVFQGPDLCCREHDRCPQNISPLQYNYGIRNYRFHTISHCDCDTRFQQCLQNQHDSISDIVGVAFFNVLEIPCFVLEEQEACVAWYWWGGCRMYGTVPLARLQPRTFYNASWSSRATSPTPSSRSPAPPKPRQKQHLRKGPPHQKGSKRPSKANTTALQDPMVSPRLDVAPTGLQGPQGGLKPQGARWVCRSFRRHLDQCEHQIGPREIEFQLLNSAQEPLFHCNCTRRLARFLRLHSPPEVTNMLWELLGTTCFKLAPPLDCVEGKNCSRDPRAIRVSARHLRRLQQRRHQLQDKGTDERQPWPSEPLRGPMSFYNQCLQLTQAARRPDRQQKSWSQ

inhibition, active:
CCOc1ccc(Br)cc1CSC(=N)N 34.9%
CC(C)c1ccc(Nc2nnc(SCC(=O)c3nnc(-c4ccccc4)o3)s2)cc1 22.6%
O=C(NNC(=S)NC(=O)c1cn(-c2ccccc2)nc1-c1ccccc1)c1ccncc1 19.6%
COc1cc(/C=N/n2c(C)n[nH]c2=S)ccc1OCc1ccccc1 20.9%
NC(c1csc(NC(=O)Nc2ccccc2Oc2ccccc2)n1)c1ccccc1Cl (stereo unspecified) 24.4%
CC(=O)NC(c1cccs1)c1cc(Br)c2cccnc2c1O (stereo unspecified) 22%
COc1ccc(C(=O)NC(=S)NNC(=O)c2c(-c3ccccc3)noc2C)cc1 19.5%
COc1ccc(Cl)cc1C(=O)NNC(=S)NC1CCCC1 26.5%
CCOc1ccc2[nH]c(=S)sc2c1 23.5%
O=C(NNC(=S)Nc1ccc(F)cc1)[C@H]1C[C@@H]1c1ccccc1 24%
COC(=O)C(C)n1cnc2c(nnn2-c2ccc(F)cc2)c1=O (stereo unspecified) 21.6%
CSC1=NN(c2ccccc2)CN(c2ccccc2)N1C 21.7%
CC(C)OC(=O)c1ccc(NCc2cc(O)ccc2O)cc1Cl 32.5%
COc1cccc(NC(C)=[N+](C)CCNS(=O)(=O)c2ccc(Cl)cc2)c1 22.1%
Cc1c(Cl)cccc1NC(=S)NCc1ccc2c(c1)OCO2 19.5%
Cc1cc(-c2n[nH]c(=S)n2-c2ccc(C)c(C)c2)no1 20.5%
O=C1C(=O)N(Cc2ccc(-c3ccsc3)cc2)c2ccc(OC(F)(F)F)cc21 26%
CCOC12CC(C)(C)CC(C)(CC3=C1C(=O)CC(C)(C)C3)C2 (stereo unspecified) 24.1%
COc1ccccc1OCCn1c(SCC(N)=O)nc2ccccc21 22.2%
CCc1ccc(NC2Nc3cc(C)nn3S2)cc1 (stereo unspecified) 23.9%

inhibition, inactive:
Cc1cccc(C(=O)Nc2c(-c3ccc(F)cc3)nc3ncccn23)c1 -0.59%
CCOC(=O)C(C)n1cnc2c(nnn2-c2ccc(F)cc2)c1=O (stereo unspecified) 10.8%
CC1Oc2ccccc2N(Cc2cccnc2)C1=O (stereo unspecified) 7.65%
Cc1ccc(CC2(C)C(=O)Nc3ccc(OC(F)(F)F)cc32)cc1 (stereo unspecified) -5.51%
Nn1c(SCC(=O)Nc2cccc3ccccc23)nnc1-c1cc(-c2ccc(F)cc2)n[nH]1 -0.61%
CCCCNC(=O)C[C@H]1C[C@@]2(C(=O)OC)C(=C[C@H](COCc3ccccc3)O[C@@H]2C)N(Cc2ccc(Cl)cc2Cl)C1=O -3.1%
Cc1ccc(-n2c(COc3ccccc3)nnc2SCC(=O)Nc2ccc3c(c2)OCCO3)cc1 -18.3%
COc1ccccc1-c1cnn2c(N3CCOCC3)cc(C)nc12 17.5%
Cc1ccc(C2=CCN(C)C(=O)N2c2ccc(Cl)cc2)cc1 -5.31%
CCCCOCCCNC(=O)C[C@H]1C[C@@]2(C(=O)OC)C(=C[C@H](C(C)(C)C)O[C@@H]2C)N(CCc2ccc(OC)c(OC)c2)C1=O -14.2%
COc1ccc2c(c1)CN1CN(CCc3ccccc3)S(=O)(=O)CC21 (stereo unspecified) 1.49%
CS(=O)(=O)c1sc(C(=O)NC(=S)Nc2ccc(OC(F)(F)F)cc2)c2c1C=CCC2 9.81%
O=C(CN1CCC(NC(=O)NCc2ccccc2)CC1)Nc1ccc2c(c1)OCCO2 4.02%
FC(F)(F)c1cccc(Cn2ccc3ccc(-c4ccc5ccn(Cc6ccccc6)c5c4)cc32)c1 -7.36%
CCCC[C@H]1C2CC(OC(=O)NCc3ccccc3)C(C2)[C@H]2CCCCN21 (stereo partly specified) 9.24%
CC[C@]1(O)CC2CN(CCc3c([nH]c4ccccc34)[C@@](C(=O)OC)(c3cc4c(cc3OC)N(C=O)[C@H]3[C@@](O)(C(=O)OC)[C@H](OC(C)=O)[C@]5(CC)C=CCN6CC[C@]43[C@@H]65)C2)C1 (stereo partly specified) 13.5%
CC(C)(C)C(=O)c1c(N)[nH]c(C(=O)c2ccccc2)c1-c1ccc(F)cc1 5.32%
O=S1(=O)c2c(cccc2N2CCSCC2)Oc2ccccc2CN1Cc1cn(Cc2ccc(F)cc2)nn1 2.55%
CCOc1ccc(N2CC(C(=O)NCc3ccccn3)CC2=O)cc1 (stereo unspecified) 0.93%
COC(=O)C[C@@H]1CC[C@H]2[C@@H](COc3ccc(NS(=O)(=O)CC(F)(F)F)cc3C(=O)N2C)O1 6.09%
Cc1ccccc1-n1c(SCC(=O)Nc2cccc3ccccc23)nc(O)cc1=O -4.85%
C#CCNC(=O)C[C@H]1C[C@@]2(C(=O)OC)C(=C[C@H](C(C)C)O[C@@H]2C2CC2)N(Cc2ccco2)C1=O 3.7%
O=C1CC[C@@H](COc2ccc3[nH]cc(-c4ccccc4)c3c2-c2ccccc2)N1 -47.7%
O=C1CCC2(CCC(c3ccc(Cl)cc3)CC2)N1CCO (stereo unspecified) 7.89%
CC1CCN(C(=S)NC(=O)c2ccccc2Br)CC1 16.3%
O=C(CCCCCN1C(=O)C2C3C=CC(C3)C2C1=O)Nc1ccccn1 (stereo unspecified) -2.55%
CCOC(=O)[C@]12CCCCC/C=C\1N(Cc1ccc(OC)cc1)C(=O)[C@H]2CC(=O)NCc1ccc(C)o1 -4.43%
C=CCN1C(C(=O)OC)CN(Cc2cn(Cc3ccccc3)nn2)CCS1(=O)=O (stereo unspecified) 1.48%
CC(C)CC(=O)NC(=S)Nc1ccc(F)cc1F 6.75%
Cc1ccc(Nc2ccccc2N)cc1 -1.96%
CC(C)C(C#CC1CC1)N(Cc1ccc2c(c1)OCO2)C(N)=NC(=O)/C=C/c1cccc(C(F)(F)F)c1 (stereo unspecified) 3.76%
CC(Sc1nncn1C)C(=O)Nc1ccccc1-c1ccccc1 (stereo unspecified) 1.14%
Cc1nn(CCOc2ccccc2)c(=O)n1-c1ccccc1F 3.1%
CN[C@H]1C[C@H]2c3cc(N4CCOCC4)ccc3CCN2C[C@H]1[C@H](C)O 7.01%
O=C(NN1C(=O)C2CCCCC2C1=O)c1ccco1 (stereo unspecified) -6.36%
CCOc1ccc(/C=N\NC(=O)c2c(C)nc3cc(C)ccn23)cc1 1.86%
CCn1c(SCC(=O)Nc2ccccc2F)nc2c(c1=O)SC(C)C2 (stereo unspecified) 0.02%
COc1ccc(-n2c(COc3ccccc3)nnc2SCC(=O)Nc2ccc3c(c2)OCO3)cc1 -23.7%
CCOc1ccc(Oc2c(Cl)cnn(-c3ccc(C)cc3)c2=O)cc1 8.12%
O=C(CNC(=O)c1ccccc1)OC(C(=O)Nc1cc([N+](=O)[O-])ccc1F)c1ccccc1 (stereo unspecified) 10.8%
CC(=O)Nc1nc2ncccn2c1-c1ccc(C(F)(F)F)cc1 11.9%
CC(C)(C)OC(=O)NCCc1ccccc1/C=C/S(=O)(=O)NCc1ccc(F)cc1 -1.5%
C=C1C(C(C)C)N(C)C2=NC(c3ccccc3)CC(=O)N12 (stereo unspecified) 0%
C/C(=N\NC(=O)COc1c(C)cccc1C)c1cccs1 2.47%
COc1ccc(S(=O)(=O)NCCCCOc2ccc(Cl)cc2)cc1 -35.8%
COc1ccc(OCC(=O)NCCc2ccc(S(N)(=O)=O)cc2)cc1 0.5%
CCCOc1ccc(Oc2c(Cl)cnn(Cc3cccc4ccccc34)c2=O)cc1 3.84%
Cc1c(C(C)c2ccccc2O)[nH]c2ccccc12 (stereo unspecified) -10.4%
O=C(CSc1nnc(COc2ccccc2)n1-c1ccc(Cl)cc1)Nc1ccc2c(c1)OCO2 -14.5%
Cc1nc(NC(=O)c2ccc3c(c2)OCCO3)ccc1Br 4.96%
COc1ccccc1OCc1nnc(SCC(N)=O)n1-c1ccccc1 1.71%
c1coc(CCNc2ncnc3ccc(-c4ccc5c(c4)OCO5)cc23)c1 -19.4%
Cc1cc(C)nc(NC(=S)N2CCN(c3ccc(C(F)(F)F)cn3)CC2)c1 11.2%
O=C(NN=Cc1ccco1)C(=O)Nc1ccc(Cl)c([N+](=O)[O-])c1 3.31%
Nc1[nH]c(/C=C2/CCCCC2n2[nH]c(=O)n(-c3ccccc3)c2=O)c(Cc2ccccc2)[n+]1Cc1ccccc1 (stereo unspecified) -5.57%
O=C(Nc1ccc(CSc2ccccc2)cc1)c1ccc(CN2CCOCC2)cc1 -16.7%
Cc1ccc(OCc2nnc(SC/C=C/c3ccccc3)n2Cc2ccco2)cc1 -14.9%
COC(=O)C[C@H]1CC[C@H]2[C@H](COc3ccc(NC(=O)C4CC4)cc3C(=O)N2C)O1 -1.19%
CC(C)CNC(=S)NNC(=O)c1nn(C)cc1Cl 17.9%
Cc1ccc(NC(=O)C2CC2c2ccccc2)cc1 (stereo unspecified) -0.8%
Cc1cccc(N(Cc2ccccc2)C(=O)c2cc(S(=O)(=O)N3CCOCC3)ccc2F)c1 -1.09%
O=C(CSc1nc2sc3c(c2c(=O)n1-c1ccccc1)CCCC3)NN=Cc1ccc(OCc2ccccc2)cc1 -1.3%
O=C(CC(=O)N/N=C\c1cccc(Cl)c1Cl)NCc1ccccc1 -20.8%
Oc1ccc(/C=C/c2c(F)cccc2F)c2cccnc12 16%
Cc1ccccc1NC(=O)C1CCN(C(=O)NC2CCCCC2)CC1 -4.04%
COC(=O)[C@]12C[C@H](CC(=O)NCCCN3CCCC3=O)C(=O)N(CCc3ccc(OC)c(OC)c3)C1=C[C@H](COCc1ccccc1)O[C@@H]2C 11.1%
COc1ccc(-n2c(SCC(=O)Nc3ccccc3-c3ccccc3)nnc2-c2cccnc2)cc1 -5.21%
CC1CCN(C(=S)NC2CC3CCC2C3)CC1 (stereo unspecified) 14.4%
O=C(NCC(=O)N1CCN(c2ncc(C(F)(F)F)cc2Cl)CC1)c1ccc(Br)o1 -1.88%
Cc1ccc(NCc2n[nH]c(=S)n2-c2ccccc2)cc1Cl 12.3%
COc1ccc(C#CCNCc2ccc(OC)cc2OC)cc1 12.6%
